Compound activity from PubChem BioAssay.
LmPK inh = inhibitors of Leishmania mexicana pyruvate kinase; hit rate 0.37% among 290,000; purified LmPK, Kinase-Glo ATP luminescence, 1 h; Q27686; AID 1721; Potency, µM (doses to about 57.5 µM), most hits filed as inhibitors
Target sequence (Q27686 whole entry, looked up): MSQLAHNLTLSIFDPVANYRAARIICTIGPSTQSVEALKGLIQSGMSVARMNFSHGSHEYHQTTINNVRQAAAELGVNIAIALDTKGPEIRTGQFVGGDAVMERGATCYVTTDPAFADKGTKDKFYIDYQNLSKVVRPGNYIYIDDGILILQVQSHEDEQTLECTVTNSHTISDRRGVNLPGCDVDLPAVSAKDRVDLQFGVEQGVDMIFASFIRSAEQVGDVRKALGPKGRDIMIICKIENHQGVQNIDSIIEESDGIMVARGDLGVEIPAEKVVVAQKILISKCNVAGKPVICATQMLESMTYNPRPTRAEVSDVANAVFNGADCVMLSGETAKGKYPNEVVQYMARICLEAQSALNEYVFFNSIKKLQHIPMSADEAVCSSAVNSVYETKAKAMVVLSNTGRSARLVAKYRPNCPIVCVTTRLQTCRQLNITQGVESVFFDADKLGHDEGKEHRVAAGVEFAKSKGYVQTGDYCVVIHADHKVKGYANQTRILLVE
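Kinase-Glo luminescence read after 1 h RT reaction of 0.1 nM LmPK with 0.5 mM PEP and 0.1 mM ADP. Activity scaled between uninhibited and enzyme-free controls.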
Tb PYK inh = blocks Trypanosoma brucei pyruvate kinase; Potency, µM (doses to about 76.8 µM), most hits filed as inhibitors; TbPYK enzyme, Kinase-Glo Plus ATP luminescence, 45 min; Q57TT1; hit rate 0.12% among 410,000; also: nearly all actives have a fitted effect of over 50% in size
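Luminescent Kinase-Glo Plus end-point after 45 min room-temperature reaction of T. brucei pyruvate kinase started with 130 uM ADP (final). Buffer TEA 50 mM pH 7.2 with KCl, MgCl2, BSA, Tween-20; titration-based qHTS with fitted concentration-effect curves.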
HCMV inh = blocks human cytomegalovirus replication; hit rate 4.5% among 410,000; activity change, negative = inhibition, % at 57.5 µM; HFF cells, HCMV-luciferase reporter, 72 h; stronger effect = lower value; in the data active = activity change below about -60%; inconclusive = no clear call, values can overlap the other calls; inactive = above about -39%
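HFF cells seeded 16 h at 37C, treated with compounds, infected with luciferase-reporter HCMV at MOI 1 PFU/cell; luciferase read at 72 h post infection, normalized to buffer-only and Salinomycin controls.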
Vaccinia mCherry = inhibitors of vaccinia virus infection (mCherry reporter signal). Vaccinia virus mCherry reporter infection, fluorescence. Potency, µM (titrated, usually from 36.5 µM), actives largely listed as inhibitors. hit rate 0.63% among 310,000. AID 720579; calls by dose curve; tested in A549 cells; also: nearly all actives have a fitted effect of over 35% in size
Vaccinia Venus = inhibitors of vaccinia virus (Venus reporter). Vaccinia virus Venus reporter expression, fluorescence. Potency, µM (top dose mostly 36.5 µM), hits mostly inhibitors. hit rate 0.46% among 330,000. AID 720580; calls by dose curve; tested in A549 cells; also: nearly all actives have a fitted effect of over 30% in size
Each line names hits and unclear results; the compound was inactive in the other large screens; ! = not confirmed by another sample. Sampled rows, rich in hits. Any-hit rate of the full collection: about 5%. Unless noted, calls follow the shape of the dose curve; as a rule, active = well fitted curve in the direction sought with a large enough effect; inconclusive = small, poorly fitted or top-dose-only effect, or another doubt; inactive = no such curve, though single readings can be large; an effect the other way counts as inactive or inconclusive.

O=C(CCn1cnnn1)Nc1ccc(F)cc1	HCMV inh -103!
COc1ccccc1C(=O)NC(CCSC)C(=O)NCC(c1ccco1)N(C)C (stereo not given)	none (no result: Vaccinia mCherry, Vaccinia Venus)
CCCCc1c(C)nc2c(OC)cccc2c1SCC(=O)O	none
Cc1ccc(NC(=O)c2nc(S(=O)(=O)Cc3ccccc3C)ncc2Cl)cc1C	HCMV inh -98.1
CC(C)CC(=O)NCCCCc1ccccc1	none
Cc1cc(C)nc(SCc2nnc(SCC(=O)Nc3ccc(Cl)c(C(F)(F)F)c3)o2)n1	none
Oc1ccc(-c2nc(-c3ccccc3)c(-c3ccc(Br)cc3)[nH]2)cc1	HCMV inh -63, Vaccinia mCherry inconclusive, Vaccinia Venus inconclusive (no result: LmPK inh)
CCOC(=O)C1=CCN(S(=O)(=O)c2ccccc2C)C1c1ccc(Cl)c(Cl)c1 (stereo not given)	HCMV inh -75.6 (no result: LmPK inh)
Cc1cnc(NC(=O)CSC(=S)N2CCOCC2)s1	none
c1ccc(CCNc2ncnc3scc(C4COc5ccccc5O4)c23)cc1 (stereo not given)	HCMV inh -84 (no result: Vaccinia mCherry, Vaccinia Venus)
COc1ccc(CS(=O)(=O)/C(Cl)=C(/Cl)C(=O)Nc2ccc(OC)nc2)cc1	Vaccinia Venus 10µM (no result: HCMV inh, Vaccinia mCherry)
CCC12CN3CC(C)(CN(C1)C3c1c(C)[nH]c3ccccc13)C2=O (stereo not given)	none (no result: LmPK inh)
COc1ccccc1CCNC(=O)C1(c2cccs2)CCOCC1	none (no result: LmPK inh)
CCc1cnc2c(c1SCC(=O)c1ccc(OC)cc1)c(=O)n(C)c(=O)n2C	none (no result: LmPK inh)
COc1ccc(CNC(=O)Cn2cccc2C(=O)c2ccccc2C)cc1	none
COc1cccc(C2=NN(C(=O)c3cccs3)C(O)(C(F)(F)F)C2)c1 (stereo not given)	Vaccinia mCherry inconclusive, Vaccinia Venus inconclusive
COCCOC(=O)C1=C(C)Nc2nc(C)nn2C1c1ccc(F)cc1 (stereo not given)	none
CCc1ccccc1NC(=O)CSc1nc2ccccc2n1CC(=O)N1CCCC1	none (no result: Vaccinia mCherry)
O=C(CCN1C(=O)/C(=C/c2ccc3c(c2)OCO3)SC1=S)Nc1ccccc1	none
Cc1ccc(N=Cc2c(O)ccc3ccccc23)cc1F	none
S=c1[nH]nc(C2CCCCC2)n1/N=C/c1ccncc1	Tb PYK inh inconclusive, HCMV inh -88
Cc1cc(C)c(S(=O)(=O)Nc2cc(SCC(=O)O)c(O)c3ccccc23)cc1C	LmPK inh 20µM, Tb PYK inh 10µM (no result: HCMV inh)
CCn1c(SCC(=O)N/N=C/C=C\c2ccccc2[N+](=O)[O-])nnc1-c1ccccc1	none (no result: Vaccinia mCherry, Vaccinia Venus)
O=C(Cc1ccccc1)N/N=C/c1ccc(-c2ccc([N+](=O)[O-])cc2)o1	HCMV inh -60.6
Cc1[nH]n(C2=NCCS2)c(=O)c1N=Nc1ccccc1	HCMV inh -61
O=c1[nH]c(=O)n([C@H]2C[C@H](O)[C@@H](CO)O2)cc1F	HCMV inh -67, Vaccinia mCherry inconclusive, Vaccinia Venus inconclusive
Cc1cccc(N2CCN(C(=O)c3cc4ccc5cccnc5c4[nH]3)CC2C)c1 (stereo not given)	HCMV inh -107.8 (no result: LmPK inh)
CCOc1ccc(NC(=O)Cn2cc(C(=O)CC)c3ccccc32)cc1	none (no result: HCMV inh, Vaccinia mCherry, Vaccinia Venus)
Cc1[nH]n(-c2ccccc2)c(=O)c1N=Nc1ccc2c(c1)OCO2	none
O=C1/C(=C/c2ccc3c(c2)OCO3)SC(=S)N1CCC(=O)N(CCO)c1ccccc1	HCMV inh -68 (no result: LmPK inh)
CCOc1ccc(NC(=O)Nc2cc(OCC(F)(F)F)cc(OCC(F)(F)F)c2)cc1	none
CN(C)S(=O)(=O)c1ccc(NC(=O)CN2CCN(c3ccccn3)CC2)cc1	none
COc1cc2ccccc2ccc1=NO	HCMV inh -68, Vaccinia Venus inconclusive (no result: LmPK inh)
O=C(O)CCc1ccc(S(=O)(=O)Nc2ccc(OCc3ccccc3)cc2)cc1	Vaccinia mCherry inconclusive
COc1ccc(C(=O)N2CCC(n3nccc3NC(=O)C3CCOC3)CC2)cc1 (stereo not given)	none
COCC(C)n1c(COc2ccccc2F)nnc1SCc1c(C)noc1C (stereo not given)	none
N/C(=N\[N+](=O)[O-])N1CCN(C(=O)c2ccccn2)CC1	none
O=C1CC(c2cccc(Cl)c2)Cc2nc(N3CCOCC3)ncc21 (stereo not given)	none (no result: Vaccinia mCherry)
Cc1cnccc1CN(C)Cc1nc(Cc2ccccc2Cl)no1	HCMV inh -61
CCCc1nc2ccc(Br)cc2c(=O)n1-c1ccc([N+](=O)[O-])c(C(F)(F)F)c1	HCMV inh -87, Vaccinia mCherry inconclusive, Vaccinia Venus inconclusive
O=C(/C=C/c1cccc([N+](=O)[O-])c1)Nc1ccccc1N1CCOCC1	HCMV inh -60.5
